Test results: publication PMC5540273 (PLoS ONE, 2017)

Key:
Settings in all cases: concentration: 1 μM, replicates: in singlicate; n = 1
PKN1 = test system: PKN1
PKN2 = test system: PKN2
PLK1 = test system: PLK1
PLK2 = test system: PLK2
PLK3 = test system: PLK3
PLK4 = test system: PLK4
PRKCD = test system: PRKCD
PRKCE = test system: PRKCE
PRKCH = test system: PRKCH
PRKCI = test system: PRKCI
PRKCQ = test system: PRKCQ
PRKD1 = test system: PRKD1
PRKD2 = test system: PRKD2
PRKD3 = test system: PRKD3
PRKG1 = test system: PRKG1
PRKG2 = test system: PRKG2
PRKR = test system: T1, PRKR
T1 construct: gene EIF2AK2

PRKX = test system: PRKX
PRP4 = test system: PRP4
PYK2 = test system: T2, PYK2
T2 construct: gene PTK2B
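Also: KINOMEscan kinase panel screen.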

Row | Compound | %Inh (PKN1) | %Inh (PKN2) | %Inh (PLK1) | %Inh (PLK2) | %Inh (PLK3) | %Inh (PLK4) | %Inh (PRKCD) | %Inh (PRKCE) | %Inh (PRKCH) | %Inh (PRKCI) | %Inh (PRKCQ) | %Inh (PRKD1) | %Inh (PRKD2) | %Inh (PRKD3) | %Inh (PRKG1) | %Inh (PRKG2) | %Inh (PRKR) | %Inh (PRKX) | %Inh (PRP4) | %Inh (PYK2)
1 | COc1ccc2nc(-c3cccc(C)n3)nc(Nc3ccncc3)c2c1 [GSK204919] | 3% | 0% | 0% | 0% | 0% | 0% | 0% | 0% | 30% | 31% | 44% | 92.4% | 98.8% | 100% | 8% | 0% | 0% | 7% | 8% | 9%
2 | CCCc1ccc(S(=O)(=O)NC2CCN(c3ccnc(Nc4ccc(F)cc4)n3)C2)cc1 (stereo not shown) [GSK1379715] | 7% | 0% | 0% | 0% | 0% | 0% | 0% | 17% | 11% | 0% | 27% | 1% | 0% | 0% | 0% | 0% | 0% | 1% | 20% | 0%
3 | COc1cccc(NC(=O)NC2CCN(c3ccnc(Nc4ccc(F)cc4)n3)C2)c1 (stereo not shown) [GSK1379721] | 8% | 0% | 7% | 0% | 7% | 3% | 0% | 14% | 0% | 4% | 3% | 0% | 0% | 19% | 0% | 0% | 1% | 21% | 47% | 0%
4 | Cc1cc(-c2ccc3c(c2)CC[C@@H](N[C@@H](C)c2ccccc2)C3)cnc1N.Cl [GW412617] | 8% | 0% | 16% | 0% | 0% | 0% | 7% | 0% | 17% | 0% | 36% | 18% | 21% | 0% | 9% | 0% | 0% | 12% | 0% | 12%
5 | C[C@@H]1CCCCN1c1cc(-c2ccc3c(N)n[nH]c3c2)nc(N)n1 [GSK2258759] | 6% | 0% | 0% | 0% | 0% | 42% | 0% | 0% | 0% | 22% | 0% | 0% | 3% | 0% | 0% | 14% | 21% | 15% | 1% | 0%
6 | COc1ccccc1CNC(=O)c1cc(C(=O)c2ccccc2C)c[nH]1 [GSK364507] | 0% | 0% | 0% | 0% | 0% | 100% | 0% | 1% | 6% | 3% | 0% | 9% | 1% | 5% | 1% | 2% | 0% | 7% | 23% | 7%
7 | CN1C(=O)C(Nc2ccc(Cl)c(C(=O)O)c2)=C(c2ccc(Cl)cc2)C1=O [SB-404290] | 91.6% | 31% | 18% | 24% | 18% | 0% | 0% | 35% | 0% | 0% | 77% | 0% | 6% | 0% | 13% | 0% | 0% | 0% | 0% | 5%
8 | Cc1cccc(-c2nc(Nc3ccc4[nH]ncc4c3)c3ccccc3n2)n1 [GW857175] | 10% | 0% | 11% | 12% | 15% | 8% | 11% | 0% | 0% | 33% | 27% | 99.8% | 99.9% | 98.1% | 0% | 2% | 0% | 0% | 13% | 0%
9 | COc1ccc(Nc2nccc(-c3cccc(NC(=O)c4cc5cc(F)ccc5[nH]4)c3)n2)cc1 [GSK1229782] | 0% | 0% | 24% | 0% | 0% | 4% | 42% | 43% | 20% | 32% | 12% | 10% | 11% | 24% | 10% | 0% | 10% | 46% | 66% | 21%
10 | O=C(Nc1n[nH]c2nc(-c3nccs3)c(Br)cc12)C1CC1 [SB-742251] | 6% | 0% | 0% | 0% | 0% | 0% | 0% | 11% | 0% | 5% | 32% | 0% | 0% | 0% | 0% | 0% | 0% | 0% | 51% | 0%
11 | Cc1ccc(NC(=O)Nc2cccc(Cl)c2)cc1-c1ccc(C(=O)Nc2ccncc2)cc1 [GSK1398468] | 0% | 0% | 0% | 0% | 1% | 0% | 0% | 12% | 5% | 0% | 11% | 0% | 1% | 22% | 1% | 0% | 1% | 80% | 47% | 0%
